According to the supplement of paper PMC7866885, “A novel bicyclic 2,4-diaminopyrimidine inhibitor of Streptococcus suis dihydrofolate reductase” (PeerJ, 2021):
± gives the standard deviation.

Assays:
Streptococcus suis HE06 = experiment: percent growth relative to DMSO control; higher = less growth inhibition; conditions: 10 µM; incubation time 18 h
Protocol: (§1)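 CLSI broth microdilution: 5x10^4 CFU of Streptococcus suis (strain P1/7 or HE06) incubated with 10 µM Pathogen Box compound in cation-adjusted Mueller Hinton broth, 37 °C, 5% CO2, 18 h. Growth read as OD600 and expressed as percent of the DMSO-treated control (100%); mean ± SD of three independent experiments.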

Streptococcus suis P1/7 = experiment: as above; conditions: 10 µM; incubation time 18 h
Protocol: as §1

Structure (SMILES)	percent growth (Streptococcus suis HE06) [%]	percent growth (Streptococcus suis P1/7) [%]
c1ccc(-c2nc(NC3CCCCC3)cc(C3CC3)n2)nc1	7.51 ± 12	0.494 ± 1.2
CS(=O)(=O)N1CCC(Cn2nc(Cc3cccc4ccccc34)c3c(N)ncnc32)CC1	91.3 ± 29	65.7 ± 20
Cc1ccc2c(c1C)NC(=O)C21NN=C(c2ccccc2)S1 (configuration not stated)	0.434 ± 0.78	0.432 ± 0.48
Cc1ccccc1CN1CCC(O)(c2ccc(Cl)c(C(F)(F)F)c2)CC1	93.7 ± 15	102 ± 50
Oc1c(I)cc(I)c2cccnc12	0.688 ± 0.61	-0.0569 ± 0.099
CC1CCCN(C(=O)C(C)Nc2cc(Cl)ccc2N2CCOCC2)C1 (configuration not stated)	92 ± 11	94.4 ± 32
CCC(=O)Nc1ccccc1C(=O)Nc1ccccn1	93.7 ± 5.2	103 ± 41
COc1ccc(-c2cc(NC(=O)c3ccc(F)cc3Cl)ccc2OC)cc1	89.4 ± 3.4	96 ± 31
Cn1ccnc1CNCCS(=O)(=O)c1cccc(Nc2ccc(-c3cccc(F)c3)cn2)c1	91.4 ± 14	35 ± 38
CC(C)n1nc(-c2cc3c(Cl)cccc3[nH]2)c2c(N)ncnc21	112 ± 45	74.2 ± 5.9
O=C(NCCN1CCCC1)c1cc(NCCN2CCOCC2)nc2ccc(Cl)cc12	95.2 ± 4.7	83.1 ± 11
CN(C)CCNC(=O)N1CCCN(c2ncnc3cc(-c4ccccc4)sc23)CC1	92.9 ± 31	72.1 ± 3.5
Nc1ncc(-c2ccc(C(F)(F)F)nc2)cc1-c1ccc(C(F)(F)F)nc1	98.8 ± 13	101 ± 35
CC(C)C(NC(=O)Cc1cccc2ccccc12)C(=O)Nc1cccc(C#N)c1 (configuration not stated)	84.6 ± 21	158 ± 100
N#Cc1nc(-c2ccccc2F)oc1NCCc1ccccc1	113 ± 30	98.7 ± 25
CS(=O)(=O)c1ccccc1C(=O)N(Cc1ccccc1)c1ccccc1	115 ± 7.9	107 ± 33
Clc1cccc(C(c2ccc(CN3CCNCC3)cc2)n2ccnc2)c1 (configuration not stated)	96.6 ± 38	76.7 ± 5.8
CCc1cc(=O)n(C)c(SC(C)C(=O)Nc2ccc(F)cc2)n1 (configuration not stated)	110 ± 23	74.8 ± 63

Structure (SMILES)	percent growth (Streptococcus suis HE06) [%]	percent growth (Streptococcus suis P1/7) [%]
COc1cccc2c(C)nc(N=C(N)N)nc12	57.7 ± 22	66.8 ± 52
CC(=O)N(CCN(C(=O)c1ccc(F)cc1)c1ccccc1)c1ccccc1	86.6 ± 26	69 ± 13
Cc1ccc(-c2cc(C(=O)Nc3cccnc3)c3cc(Br)ccc3n2)cc1	99.1 ± 11	69.7 ± 1.4
CNc1snc(C)c1C(=O)NCCOc1ccc(OC)cc1	102 ± 22	115 ± 71
CCNC(=O)C(C)Nc1nc(-c2cccnc2)nc2sc(C)c(C)c12 (configuration not stated)	101 ± 8.4	64.5 ± 34
Cc1cc(NC(=O)c2ccc(Oc3ccc(Cl)cc3O)o2)no1	108 ± 22	124 ± 65
CCCn1c(CNc2ccccc2O)nc2ccccc21	62.6 ± 7.6	82.1 ± 38
COc1ccc(Cl)cc1NC(=O)CN(C)C(=O)c1cnn(-c2ccccc2)n1	79.4 ± 7.2	80.3 ± 29
O=C(NCc1nnc2n1CCCCC2)c1ccc(-c2ccc(F)cc2)o1	82.7 ± 15	106 ± 42
N=C(N)Nc1ccc(-c2ccc(-c3ccc(NC(=N)N)cc3Cl)o2)c(Cl)c1	22.2 ± 37	23.2 ± 34
Cc1nc(-c2cccc(NCc3ccccc3)c2)[nH]c1C	60.1 ± 36	12 ± 5.5
Cc1ccc(Oc2ccc(NC(=O)CNc3ccccc3N3CCCC3=O)cc2)cc1	86.9 ± 11	104 ± 14
CN(C(=O)c1cc2c(-c3cncnc3)cccc2[nH]1)c1ccccc1	102 ± 29	72.2 ± 27
C[C@H]1c2cccc(O)c2C(=O)C2=C(O)[C@]3(O)C(=O)C(C(N)=O)=C(O)[C@@H](N(C)C)[C@@H]3[C@@H](O)[C@@H]21	10.4 ± 18	1.89 ± 3.3
Cc1ccccc1C(=O)N1N=C(Nc2ccccc2)SC1(C)C	104 ± 8.3	80.9 ± 23
CC1CCCCN1C(=O)NCCc1coc(-c2ccc(F)cc2)n1 (configuration not stated)	79.5 ± 6.9	120 ± 87
O=C(Nc1ccc2c(c1)B(O)OC2)c1ccccc1C(F)(F)F	88.2 ± 15	88 ± 14
COc1ccc(-c2cnc3ccc(N4CCCC4)nn23)cc1OC	48.8 ± 40	77.7 ± 7.5
